The values below come from PubChem BioAssay (NCATS).

Results filed as inconclusive are left out. The source made the active and inactive calls. Calls follow the shape of the dose curve; as a rule, active = well fitted inhibition curve with a large enough effect; inconclusive = small, poorly fitted or top-dose-only effect; inactive = flat fitted curve, though single readings scatter.

The subject of this assay is Zika virus NS2B-NS3 protease. Description: Primary screen GU AMC qHTS for Zika virus inhibitors (AID 1347154).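 Also: 0% = no-inhibitor control and -100% = no-enzyme control; nearly all actives have a fitted effect of over 70% in size.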 Conditions: Zika NS2B-NS3 unlinked protease, AMC fluorogenic substrate; series mostly up to 54.1 µM; activity change, negative = inhibition: at the top concentration. The essentials: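 Unlinked Zika NS2B hydrophilic domain–NS3 protease complex at 25 nM in 10 mM Tris-HCl pH 8.0, 0.01% Tween 20, with an AMC peptide substrate. Fluorescence change (340/450 nm) over 15 min at room temperature, normalized to controls, fitted to 4-parameter Hill.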
On to `CN(C)CCN1C(=O)c2cccc3cc(N)cc(c23)C1=O`, for which the “activity change, negative = inhibition” value was 4.87% (inactive).

As to `C[C@H](NCc1ccc(OCc2cccc(F)c2)cc1)C(N)=O`, the “activity change, negative = inhibition” value was 1.87% (inactive).

On to `CC(=O)OCC(=O)[C@@]12N=C(C)O[C@H]1C[C@H]1[C@@H]3CCC4=CC(=O)C=C[C@]4(C)[C@@H]3[C@@H](O)C[C@@]12C`, for which the “activity change, negative = inhibition” value was -0.407% (inactive).

As to `C#C[C@]1(O)CC[C@@H]2[C@@H]3CCc4cc(O)ccc4[C@H]3CC[C@@]21C`, the “activity change, negative = inhibition” value was -2.57% (inactive).

Take `C[C@H]1C[C@H]2[C@@H]3CCC4=CC(=O)C=C[C@]4(C)[C@@H]3C(=O)C[C@]2(C)[C@@]1(O)C(=O)CO`: the “activity change, negative = inhibition” value is 2.9% (inactive).

On to `O=C1CSC(=O)N1C(CCc1ccncc1)COc1ccc(-c2cccc([N+](=O)[O-])c2)cc1` (stereo not drawn), for which the “activity change, negative = inhibition” value is 20.1% (inactive).

Turning to `CC(C)n1cnc2c(NCCc3ccc(O)cc3)nc(-c3csc4ccccc34)nc21`, the “activity change, negative = inhibition” value was -22.3% (inactive).

As for `NC(=O)N1CCC(CC(=O)N2CCC([C@H]3c4ncc(Br)cc4CCc4cc(Cl)cc(Br)c43)CC2)CC1`, the “activity change, negative = inhibition” value is -7.77% (inactive).

For the compound `C[C@H](NC(=O)Cc1cc(F)cc(F)c1)C(=O)N[C@H](C(=O)OC(C)(C)C)c1ccccc1`, the “activity change, negative = inhibition” value is 4.92% (inactive).

As for `C[C@H](CCC(=O)O)[C@H]1CCC2C3C[C@H](O)[C@@H]4C[C@H](O)CC[C@]4(C)C3CC[C@@]21C` (stereo partly drawn), the “activity change, negative = inhibition” value was 5.16% (inactive).

For the compound `Cn1cc(-c2ccc3ncc(Cc4ccc5ncccc5c4)n3n2)cn1`, the “activity change, negative = inhibition” value was 304% (inactive).

On to `COc1cc(CCc2cc(NC(=O)c3ccc(N4C[C@@H](C)N[C@@H](C)C4)cc3)n[nH]2)cc(OC)c1`, for which the “activity change, negative = inhibition” value was 18% (inactive).

On to `Cc1ccc(O)c(C(CCN(C(C)C)C(C)C)c2ccccc2)c1` (stereo not drawn), for which the “activity change, negative = inhibition” value is 6.1% (inactive).

Take `COc1ccc(Nc2nccc(NCCO)n2)cc1`: the “activity change, negative = inhibition” value is -13.3% (inactive).

On to `Nc1ccc(C(=O)Nc2cccc(-c3nc(N4CCOCC4)c4oc5ncccc5c4n3)c2)cn1`, for which the “activity change, negative = inhibition” value is -20.6% (inactive).

For the compound `O=C(c1ccc(F)cc1)N1CCC[C@H](c2nc(-c3ccc(F)cc3)no2)C1`, the “activity change, negative = inhibition” value is 6.17% (inactive).

As to `CC(C)(O)CC[C@@H](O)[C@](C)(O)[C@H]1CC[C@@]2(O)C3=CC(=O)[C@@H]4C[C@@H](O)[C@@H](O)C[C@]4(C)[C@@H]3CC[C@]12C`, the “activity change, negative = inhibition” value is 2.63% (inactive).

`Nc1ccn(C2CO[C@H](CO)O2)c(=O)n1` (stereo partly drawn): the “activity change, negative = inhibition” value was -3.39% (inactive).

Take `COc1ccc([C@@H]2CNC(=O)C2)cc1OC1CCCC1`: the Potency result is “inactive”.

Turning to `NC[C@H]1O[C@H](O[C@H]2[C@@H](O)[C@@H](O[C@H]3O[C@H](CO)[C@@H](O)[C@H](N)[C@@H]3O)[C@H](N)C[C@@H]2N)[C@H](N)C[C@H]1O`, the “activity change, negative = inhibition” value was 13.5% (inactive).

Consider `Cc1cc(C(=O)NOCCO)c(Nc2ccc(I)cc2F)n(C)c1=O`, for which the “activity change, negative = inhibition” value is -0.225% (inactive).

Regarding `CC(C)[C@H](CO)Nc1nc(Nc2cccc(Cl)c2)c2ncn(C(C)C)c2n1`, the Potency entry was “inactive”.

With `C=CC(=O)Nc1cc(NC(=O)c2ccc(C)c(NC(=O)c3ccno3)c2)cc(C(F)(F)F)c1`, the “activity change, negative = inhibition” value is 2.6% (inactive).

On to `CCCCCN=C(N)NN=Cc1c[nH]c2ccc(OC)cc12`, for which the “activity change, negative = inhibition” value was -1.37% (inactive).

On to `C[C@]12CCC(=O)C=C1[C@@H]1CC1[C@H]1[C@H]3[C@@H]4C[C@H]4[C@@]4(CCC(=O)O4)[C@@]3(C)CC[C@H]12` (stereo partly drawn), for which the “activity change, negative = inhibition” value was 0.549% (inactive).

As for `C#Cc1cccc(Nc2ncnc3cc(OCCOC)c(OCCO)cc23)c1`, the “activity change, negative = inhibition” value is 1.33% (inactive).

Regarding `Cc1cc(-c2nnc3n2CCCCC3)c(C)n1-c1ccccc1`, the “activity change, negative = inhibition” value is -3.36% (inactive).

Take `Cc1cc(O)c2c(c1)C(=O)c1cccc(O)c1C2=O`: the “activity change, negative = inhibition” value is 6.61% (inactive).

Take `CC(C=CC=C(C)C=CC1=C(C)CCCC1(C)C)=CC=CC=C(C)C=CC=C(C)C=CC1=C(C)CCCC1(C)C`: the “activity change, negative = inhibition” value is -15.5% (inactive).

Regarding `CCC[C@H]1C[C@H](C(=O)N[C@@H]([C@@H]2O[C@@H](SC)[C@@H](O)[C@@H](O)[C@@H]2O)[C@H](C)Cl)N(C)C1`, the “activity change, negative = inhibition” value was 11.4% (inactive).

As for `O=C(O)C(=O)Nc1cccc(C2=NN=N[N]2)c1`, the “activity change, negative = inhibition” value was -2.58% (inactive).

As to `Oc1ccc([C@@H]2Oc3ccc(O)cc3[C@@H]3CCC[C@@H]32)cc1`, the “activity change, negative = inhibition” value is -6.85% (inactive).

For `Cc1onc(-c2ccccc2)c1C(=O)N[C@@H]1C(=O)N2[C@@H](C(=O)O)C(C)(C)S[C@@H]12`, the “activity change, negative = inhibition” value is -9.5% (inactive).

On to `CCN(C(=O)c1c(O)c2c(Cl)cccc2n(C)c1=O)c1ccccc1`, for which the “activity change, negative = inhibition” value was 1.93% (inactive).

As to `CON=C(C(=O)N[C@@H]1C(=O)N2C(C(=O)O)=C(Cn3ccc(=N)n3CCO)CS[C@H]12)c1csc(N)n1`, the “activity change, negative = inhibition” value is -1.01% (inactive).

Regarding `O=c1[nH]c(=O)n([C@H]2C[C@@H](O)[C@@H](CO)O2)cc1C=CBr`, the “activity change, negative = inhibition” value is -0.424% (inactive).

Consider `OC[C@@H](O)[C@@H](O)[C@H](O)[C@@H](O)CO`, for which the “activity change, negative = inhibition” value was 16.4% (inactive).

For `Cc1noc(-c2ccc(CSCCC(=O)O)cc2)c1NC(=O)OC(C)c1ccccc1Cl` (stereo not drawn), the “activity change, negative = inhibition” value was -4.24% (inactive).
